Source: PubChem BioAssay AID449762 (Southern Research Specialized Biocontainment Screening …, 2010)
The campaign covered roughly 330,000 compounds. About 1,900 (0.58%) were called active. About 4% were inconclusive and are not listed. These entries were drawn from the full list. Potency and affinity values are given separately. A number with no mark means an inactive call. No stated cut-off is given here; in the data, inconclusive means inhibition above about 70% without an active follow-up result; inactive means below that.

Assay: M. tuberculosis growth inhibition, HTS (AID 449762);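 further: bacterial growth assessed after seven days of incubation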
Details: M. tuberculosis H37Rv growth inhibition, 7H9 media; at 25 µM; active compounds read high

Compound | inhibition
COc1cccc(C(=O)NC2CC3CCCC(C2)N3CC(=O)Nc2ccccc2)c1 (stereo unspecified) | 46.8%
CN(C)c1ccc(NC(=O)CN2C3CCCC2CC(NC(=O)c2ccccc2)C3)cc1 (stereo unspecified) | 49%
COc1ccc(OC)c(NC(=O)CN2C(=O)NC3(CCCc4ccccc43)C2=O)c1 (stereo unspecified) | 0.98%
COc1ccc(NC(=O)CN2C(=O)NC3(CCCc4ccccc43)C2=O)c(OC)c1 (stereo unspecified) | -0.44%
COc1ccc(N2CCN(C3CCCN(Cc4ccccc4OCCO)C3)CC2)cc1 (stereo unspecified) | -8.3%
CS(=O)(=O)N(CC(=O)N1CCCC1)c1ccccc1F | -1.03%
O=C(Nc1ccc2c(c1)CCCN2C(=O)c1cccs1)c1cccc(F)c1 | 25.3%
CC1=NN(c2ccccc2)C(=O)/C1=C/c1c(O)n(-c2ccc(F)cc2)[nH]c1=O | -0.04%
CC1=NN(c2ccccc2)C(=O)/C1=C/c1c(C)[nH]n(-c2ccc(C)cc2)c1=O | 3.09%
Cc1ccc(-c2nc(N)n(S(C)(=O)=O)n2)cc1 | -7.35%
Nc1c2c(nc3sc4c(c13)CCCC4)CCCCCC2 | 11.9%
Nc1nc2sc3c(c2c(=O)s1)CCCC3 | -5.9%
CCN1CCN(C(c2ccccc2)c2nnnn2Cc2ccc3c(c2)OCO3)CC1 (stereo unspecified) | -1.8%
COCCn1nnnc1C(c1ccccc1)N1CCN(Cc2ccc3c(c2)OCO3)CC1 (stereo unspecified) | 5.3%
Cc1cc(C(=O)CSc2nnc(-c3ccco3)o2)c(C)n1C | 0.77%
COc1ccc(N2CCN(C(=O)CSc3nc(C)cs3)CC2)cc1 | 13.4%
COCC(C)n1c(SCC(=O)Nc2oc(C)c3c(C)n[nH]c(=O)c23)nc2ccccc2c1=O (stereo unspecified) | 1.83%
COc1cccc2cc(C(=O)N(C)C3CCN(C)CC3)c(=O)oc12 | 2.2%
CCOc1ccc(NC(=O)Nc2cccn(Cc3ccccc3)c2=O)cc1 | 11.4%
CSc1ccc(NC(=O)Nc2cccn(Cc3ccccc3F)c2=O)cc1 | 0.76%
Cc1nnc(SCCC(=O)Nc2ccc(F)cc2)s1 | 58.3%
Cc1ccc(NC(=O)c2ccccc2NC(=O)c2cccnc2)cc1 | 11.1%
O=C(NNC(=S)Nc1ccccc1Cl)c1ccccc1 | -3.72%

Compound | inhibition
CCn1cc(C(=O)NCC(C)C)c(=O)c2cc(F)c(N3CCN(C(=O)c4ccco4)CC3)cc21 | 0.58%
CCn1cc(C(=O)NC(C)C)c(=O)c2cc(F)c(N3CCN(C(=O)c4ccco4)CC3)cc21 | 19.2%
Cc1cc(C)nc(-n2nc(C)cc2NC(=O)c2ccc(S(=O)(=O)N3CCOCC3)cc2)n1 | 9.62%
Cc1nn(C)c(C)c1/C=C(/C(=O)C(C)(C)C)n1cncn1 | -1.56%
CC(=O)N/C(=C\c1cccc([N+](=O)[O-])c1)C(=O)NC(C)C | -0.52%
Cc1c(Oc2ccc(C(F)(F)F)cc2[N+](=O)[O-])ccc2c3c(c(=O)oc12)CCC3 | -1.9%
CCOc1ccc(N2C(=O)CC(NCC#N)C2=O)cc1 (stereo unspecified) | 0.53%
O=C1Nc2cc(C(=O)NCCCN3CCOCC3)ccc2S/C1=C/c1ccccc1F | 16.4%
COc1ccc(/C=C2/Sc3ccc(C(=O)NCCCN4CCOCC4)cc3NC2=O)cc1OC | -4.7%
Cc1c(Cl)ccc2c(C(=O)O)cc(-c3ccccc3)nc12 | 0.17%
COc1ccc(OC)c(-c2cc(C(=O)NC3CCCC3)c3ccccc3n2)c1 | -8.38%
CC1CCc2cc(F)ccc2N1C(=O)c1cccs1 (stereo unspecified) | 1.29%
Cc1nccn1-c1cc(C(C)(C)C)nc2c(-c3ccccc3)cnn12 | -1.52%
CC(C)(C)c1cc(N2CCOCC2)n2ncc(-c3ccccc3)c2n1 | 3.06%
CCCCNC(=O)C1=C(N)C(C(=O)Nc2ccc(C)c(S(=O)(=O)N3CCCCC3)c2)SC1=Nc1ccc(C)cc1C (stereo unspecified) | -11.1%
O=C(CCc1nc(-c2ccccc2Cl)no1)NC1CCCC1 | -5.48%
CS(=O)c1nc(-c2ccc(Br)cc2)cc(-c2ccccc2)c1C#N (stereo unspecified) | 65%
COc1ccc(-c2cc(-c3ccccc3)c(C#N)c(S(C)(=O)=O)n2)cc1 | 8.53%
CC1(C)Cc2nc3nc(SCC(=O)NCCc4ccccc4)n(-c4ccccc4)c(=O)c3cc2CO1 | -2.48%
S=C(Nc1cccc(Cl)c1)N1CCOCC1 | -10.2%
Cc1ccc2[nH]c(=O)c(CN(CCCN3CCOCC3)C(=O)Nc3cccc(Cl)c3)cc2c1 | 10.9%
CCc1ccc2[nH]c(=O)c(CN(CCCN3CCOCC3)C(=O)Nc3ccccc3)cc2c1 | 4.92%
C=CC[C@@H](CC(=O)N[C@H](CO)Cc1ccccc1)C(=O)N[C@@H](C)COC(=O)[C@@H](CC=C)Cc1ccc(F)cc1 | 3.8%

Compound | inhibition
COc1ccccc1N1CCN(CCCCOc2ccc(F)cc2)CC1 | -1.86%
Clc1cccc(OCCCCN2CCCCC2)c1 | 0.99%
NC(=O)c1ccc(-c2ncc(-c3ccccc3)o2)cc1 | 51.1%
COC(=O)c1ccc(-c2n[nH]c(=O)c3ccccc23)cc1 | -2.05%
CCN1C(=O)[C@H]2[C@@H](c3ccc(-c4ccc(C(C)=O)cc4)cc3)N3CCCC[C@@]3(C(=O)OC)[C@H]2C1=O | -6.49%
CCCCN1C(=N)N([C@@H](CCC)CN2CCC[C@H]2CN2C(N)=NC[C@H]2C(C)C)C[C@H]1[C@H](C)CC | 1.37%
O=C(Cc1ccccc1)c1nc2ccccc2s1 | -3.11%
Cc1cc(C(=O)COC(=O)COc2ccc(C#N)cc2)c(C)n1C1CC1 | 3.67%
Cc1cc(C)cc(OCC(=O)OCC(=O)c2cc(C)n(C3CC3)c2C)c1 | 54.3%
CC(=O)NC(Cc1c[nH]c2ccccc12)C(=O)Nc1ccc2c(c1)OCO2 (stereo unspecified) | -2.05%
C/C(=N/OC(=O)c1c(-c2ccccc2Cl)noc1C)c1cnccn1 | 3.98%
COc1ccc(CN2CCNC(=O)C2CC(=O)N(C)Cc2cc(C)no2)cc1OC (stereo unspecified) | -7.74%
COC(=O)Cc1cc(=O)[nH]c(Nc2nc3ccccc3o2)n1 | 29.9%
CCOC(=O)Cc1cc(=O)[nH]c(Nc2nc3ccccc3o2)n1 | -2.99%
C/C(Sc1nnc(Cc2ccccc2)o1)=C(/O)c1ccccc1 | -0.32%
S=C1NCCOCCOCCOCCOCCNC(=S)NCCOCCOCCOCCOCCN1 | -3.9%
Cc1ccc(SC/C(O)=C(\C#N)c2nc3ccccc3s2)cc1 | 1.37%
N#C/C(=C(/O)COc1ccccc1)c1nc2ccccc2s1 | 56.1%
O=C(O)CCc1nc(-c2ccccc2)c(-c2ccccc2)o1 | 6.1%
O=C(CCc1nc(-c2ccccc2)c(-c2ccccc2)o1)OCc1ccc(Br)cc1 | 70.2%
O=C(Nc1nc2ccc(S(=O)(=O)N3CCCC3)cc2s1)c1ccco1 | -2.95%
COc1ccccc1-n1c(/C=C/c2ccccn2)nc2ccccc2c1=O | -5.93%
CC(C)N(C(=S)Nc1cc(S(=O)(=O)N2CCOCC2)ccc1Cl)c1ccccc1 | -5.84%

Compound | inhibition
Cc1cc(NC(=O)c2cc(-c3cccs3)nc3ccccc23)no1 | -0.3%
NNC(=O)c1cc(-c2cccs2)nc2ccccc12 | 9.4%
CC(C)N(C1=N/C(=C\c2ccco2)C(=O)N1c1ccccc1)C(C)C | -0.07%
Cc1noc(C(F)(F)F)c1C(=O)NNC(=O)c1cccc(C(F)(F)F)c1 | 3.93%
CCOC(=O)C1C(=O)NC(SCC(=O)Nc2nccs2)=C(C#N)C1c1ccccc1OCC (stereo unspecified) | 55.1%
CC1CCCCN1CCNC(=O)C1CCCN(S(=O)(=O)c2cccc3nsnc23)C1 (stereo unspecified) | 3.33%
CN(C)c1nc(NCc2ccccc2)nc(N/N=C/c2ccc(Cl)cc2Cl)n1 | 9.37%
CN(C)c1nc(NCc2ccccc2)nc(N/N=C/c2ccc(Br)cc2)n1 | 3.27%
COc1ccc(N2CC(C(=O)O)CC2=O)cc1 (stereo unspecified) | -12.1%
COc1ccc(CN=C(C)c2c(C(F)(F)F)[nH]n(-c3nc4ccccc4s3)c2=O)cc1 | -13.3%
CCC(=NCc1ccccc1)c1c(C(F)(F)F)[nH]n(-c2nc3ccccc3s2)c1=O | -0.69%
COc1ccccc1NC(=O)CSc1nn2c(=O)c(C)nnc2s1 | -20.7%
Cc1cc(C)nc(SCCCNCc2c(F)cccc2Cl)n1 | 0.32%
Cc1ccc(-n2c(C)nc3ccsc3c2=O)cc1 | 9.48%
Cc1ccc(-n2c(Cl)c(Cl)[nH]c(=O)c2=O)cc1 | -6.67%
Cc1noc(C)c1COc1ccccc1C(=O)N1CCN(S(=O)(=O)c2ccccc2C(F)(F)F)CC1 | -1.24%
COC(=O)c1cccc(NC(=O)Cc2ccccc2[N+](=O)[O-])c1C | 2.19%
OC(Cn1cncn1)c1ccc(Cl)cc1 (stereo unspecified) | -4.52%
O=C(NCc1ccccc1)NC12CC3CC(CC(C3)C1)C2 | -2.17%
Cc1ccc(CNC(=O)NC23CC4CC(CC(C4)C2)C3)cc1 | 7.32%
Cc1noc(C)c1COc1ccc(C(=O)OCC(=O)NC2CCCCC2C)cc1 (stereo unspecified) | 48.8%
Cc1noc(C)c1COc1ccc(C(=O)OCC(N)=O)cc1 | 12.9%
